Laboratory results published in PubChem BioAssay (NCATS).
Records with an inconclusive call do not appear. Calls of active or inactive are those of the source. Calls follow the shape of the dose curve; as a rule, active = well fitted curve in the direction sought with a large enough effect; inconclusive = small, poorly fitted or top-dose-only effect, or another doubt; inactive = no such curve, though single readings can be large; an effect the other way counts as inactive or inconclusive.

What was measured:
NIH3T3 = assay: qHTS assay to identify novel small-molecules to repurpose for Merkel cell carcinoma treatment (AID 1296009); conditions: MCC and control cell lines, CellTiter-Glo viability, 72 h; series mostly up to 44.8 µM; also: nearly all actives have a fitted effect of over 60% in size
Method in brief: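 CellTiter-Glo luminescence after 72 hr compound exposure at 37 degree celsius gave cell viability. Libraries NPC and MIPE were run as 8- and 11-point dose responses; RLUs normalized to DMSO (negative) and no-cell (cytotoxicity) controls.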

C33A = assay: Primary qHTS to identify gynecologic anti-cancer compounds using libraries of approved drugs and bioactive compounds (AID 1345084); conditions: Gynecologic cancer cell panel viability, ATPlite luminescence, 48 h; series mostly up to 57.5 µM; also: % is scaled to controls: 0 for no effect and ±100 for the full control effect; nearly all actives have a fitted effect of over 55% in size
Method in brief: (§1)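 Cells, 1,000 per well, were allowed to settle for 16 h at 37 C before compound addition. Five concentrations were tested for 48 h, and viability was read by ATPlite luminescence after 15 min at room temperature.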

CAOV3 = assay: as above; conditions: Gynecologic cancer cell panel viability, ATPlite luminescence, 48 h; series mostly up to 57.5 µM
Method in brief: as §1

CASKI = assay: as above; conditions: Gynecologic cancer cell panel viability, ATPlite luminescence, 48 h; series mostly up to 57.5 µM
Method in brief: as §1

Es-2 = assay: as above; conditions: Gynecologic cancer cell panel viability, ATPlite luminescence, 48 h; series mostly up to 57.5 µM
Method in brief: as §1

HeLa = assay: as above; conditions: Gynecologic cancer cell panel viability, ATPlite luminescence, 48 h; series mostly up to 57.5 µM
Method in brief: as §1

Hek293T = assay: as above; conditions: Gynecologic cancer cell panel viability, ATPlite luminescence, 48 h, control line for the selectivity index; series mostly up to 57.5 µM
Method in brief: as §1

JEG-3 = assay: as above; conditions: Gynecologic cancer cell panel viability, ATPlite luminescence, 48 h; series mostly up to 57.5 µM
Method in brief: as §1

OV90 = assay: as above; conditions: Gynecologic cancer cell panel viability, ATPlite luminescence, 48 h; series mostly up to 57.5 µM
Method in brief: as §1

PA-1 = assay: as above; conditions: Gynecologic cancer cell panel viability, ATPlite luminescence, 48 h; series mostly up to 57.5 µM
Method in brief: as §1

SKOV3 = assay: as above; conditions: Gynecologic cancer cell panel viability, ATPlite luminescence, 48 h; series mostly up to 57.5 µM
Method in brief: as §1

Tov-21-G = assay: as above; conditions: Gynecologic cancer cell panel viability, ATPlite luminescence, 48 h; series mostly up to 57.5 µM
Method in brief: as §1

Tov112D = assay: as above; conditions: Gynecologic cancer cell panel viability, ATPlite luminescence, 48 h; series mostly up to 57.5 µM
Method in brief: as §1

[1] = Drug repurposing screens with cells derived from glioblastoma tumor samples (AID 1345199); conditions: GBM patient neurospheres viability, ATP luminescence, 48 h; also: % is scaled to controls: 0 for no effect and ±100 for the full control effect; nearly all actives have a fitted effect of over 40% in size
Method in brief: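 Primary testing used CD133+ neurospheres from four GBM patients, seven concentrations, 48 h exposure and ATP-based viability; confirmation added three slower-growing patient lines.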

COc1cc2c(cc1OCCCN1CCCC1)N=C(N)C21CCC1
inactive: Potency (NIH3T3) | Potency (C33A) | Potency (CAOV3) | Potency (CASKI) | Potency (Es-2) | Potency (HeLa) | Potency (Hek293T) | Potency (JEG-3) | Potency (OV90) | Potency (PA-1) | Potency (SKOV3) | Potency (Tov-21-G) | Potency (Tov112D)

Cc1cc(NC(=O)NCCN2CCC(O)(Cc3ccccc3)CC2)c2ccccc2n1
inactive: Potency (NIH3T3) | Potency (C33A) | Potency (CAOV3) | Potency (CASKI) | Potency (Es-2) | Potency (HeLa) | Potency (Hek293T) | Potency (JEG-3) | Potency (OV90) | Potency (PA-1) | Potency (SKOV3) | Potency (Tov-21-G) | Potency (Tov112D)

O=C(NCCN1CCC(n2c(=O)[nH]c3ccccc32)CC1)c1cc2cc(F)ccc2[nH]1
inactive: Potency (NIH3T3) | Potency (C33A) | Potency (CAOV3) | Potency (CASKI) | Potency (Es-2) | Potency (HeLa) | Potency (Hek293T) | Potency (JEG-3) | Potency (OV90) | Potency (PA-1) | Potency (SKOV3) | Potency (Tov-21-G) | Potency (Tov112D)

CNCCCC1(c2ccccc2)OC(C)(C)c2ccccc21 (stereo not drawn)
inactive: Potency (NIH3T3) | Potency (C33A) | Potency (CAOV3) | Potency (CASKI) | Potency (Es-2) | Potency (HeLa) | Potency (Hek293T) | Potency (JEG-3) | Potency (OV90) | Potency (PA-1) | Potency (SKOV3) | Potency (Tov-21-G) | Potency (Tov112D)

COC(=O)c1cc(Br)cnc1N1CCC(NC2CCCCC2)C(O)C1 (stereo not drawn)
inactive: Potency (NIH3T3) | Potency (C33A) | Potency (CAOV3) | Potency (CASKI) | Potency (Es-2) | Potency (HeLa) | Potency (Hek293T) | Potency (JEG-3) | Potency (OV90) | Potency (PA-1) | Potency (Tov-21-G) | Potency (Tov112D)

COc1cc(C(C)=O)c(OC)c2c1OC(C)(C)C=C2
inactive: Potency (NIH3T3) | Potency (C33A) | Potency (CAOV3) | Potency (CASKI) | Potency (Es-2) | Potency (HeLa) | Potency (Hek293T) | Potency (JEG-3) | Potency (OV90) | Potency (PA-1) | Potency (SKOV3) | Potency (Tov-21-G) | Potency (Tov112D)

C=C1C(=O)OC2C1CCC1(C)C(O)CC=C(C)C21 (stereo not drawn)
inactive: Potency (NIH3T3) | Potency (C33A) | Potency (CAOV3) | Potency (CASKI) | Potency (Es-2) | Potency (HeLa) | Potency (Hek293T) | Potency (JEG-3) | Potency (OV90) | Potency (PA-1) | Potency (SKOV3) | Potency (Tov112D)

COc1cc(/C=C2\CC[C@H]3COC[C@@H](c4cc(F)c(F)c(F)c4)N3C2=O)ccc1-n1cnc(C)c1
inactive: Potency (NIH3T3) | Potency (C33A) | Potency (CAOV3) | Potency (CASKI) | Potency (Es-2) | Potency (HeLa) | Potency (Hek293T) | Potency (JEG-3) | Potency (OV90) | Potency (PA-1) | Potency (Tov-21-G) | Potency (Tov112D)

CCC[C@@]1(CCc2ccccc2)CC(O)=C([C@H](CC)c2cccc(NS(=O)(=O)c3ccc(C(F)(F)F)cn3)c2)C(=O)O1
inactive: Potency (NIH3T3) | Potency (C33A) | Potency (CAOV3) | Potency (CASKI) | Potency (Es-2) | Potency (HeLa) | Potency (Hek293T) | Potency (JEG-3) | Potency (OV90) | Potency (PA-1) | Potency (SKOV3) | Potency (Tov-21-G) | Potency (Tov112D) | activity, negative = cell killing ([1]; at 45.9 µM (top of the series), tumour line B) -17% | activity, negative = cell killing ([1]; at 45.9 µM (top of the series), tumour line D) -1.26% | activity, negative = cell killing ([1]; at 46.1 µM (top of the series), tumour line C) -12.2%

COC(=O)c1ccc2c(c1)[nH]c1ncnc(NCCCN3CCCCC3)c12
inactive: Potency (NIH3T3) | Potency (C33A) | Potency (CAOV3) | Potency (CASKI) | Potency (Es-2) | Potency (HeLa) | Potency (Hek293T) | Potency (JEG-3) | Potency (OV90) | Potency (SKOV3) | Potency (Tov-21-G) | Potency (Tov112D)

CC(C)(O)C1CC(=O)C2(C)C(CCC3(C)C(c4ccoc4)OC(=O)C4OC432)C12CCC(=O)OC2 (stereo not drawn)
inactive: Potency (NIH3T3) | Potency (C33A) | Potency (CAOV3) | Potency (CASKI) | Potency (Es-2) | Potency (HeLa) | Potency (Hek293T) | Potency (OV90) | Potency (SKOV3) | Potency (Tov-21-G) | Potency (Tov112D)

Nc1nc2c(nc(Br)n2[C@@H]2O[C@@H]3COP(=O)(O)O[C@H]3[C@H]2O)c(=O)[nH]1
inactive: Potency (NIH3T3) | Potency (C33A) | Potency (CAOV3) | Potency (CASKI) | Potency (Es-2) | Potency (HeLa) | Potency (Hek293T) | Potency (JEG-3) | Potency (OV90) | Potency (PA-1) | Potency (Tov-21-G) | Potency (Tov112D)

CC1=C2C[C@@]3(C)C(CCC[C@@H]3C)C(O)C2OC1=O (stereo partly drawn)
inactive: Potency (NIH3T3) | Potency (C33A) | Potency (CAOV3) | Potency (CASKI) | Potency (Es-2) | Potency (HeLa) | Potency (Hek293T) | Potency (JEG-3) | Potency (OV90) | Potency (PA-1) | Potency (SKOV3) | Potency (Tov-21-G) | Potency (Tov112D)

CC[C@@H]1C[C@]1(NC(=O)[C@@H]1C[C@@H]2CN1C(=O)[C@H](C(C)(C)C)NC(=O)OCC(C)(C)CCCCc1cccc3c1CN(C3)C(=O)O2)C(=O)NS(=O)(=O)C1CC1
inactive: Potency (NIH3T3) | Potency (C33A) | Potency (CAOV3) | Potency (CASKI) | Potency (Es-2) | Potency (HeLa) | Potency (Hek293T) | Potency (OV90) | Potency (PA-1) | Potency (SKOV3) | Potency (Tov-21-G) | Potency (Tov112D)

C=C1CC[C@@H]2[C@](C)(CO)[C@H](O)CC[C@@]2(C)[C@@H]1CC(O)C1=CCOC1=O (stereo partly drawn)
inactive: Potency (NIH3T3) | Potency (C33A) | Potency (CAOV3) | Potency (CASKI) | Potency (Es-2) | Potency (HeLa) | Potency (Hek293T) | Potency (JEG-3) | Potency (OV90) | Potency (PA-1) | Potency (Tov-21-G) | Potency (Tov112D)

CC(C)(F)CC(NC(c1ccc(-c2ccc(S(C)(=O)=O)cc2)cc1)C(F)(F)F)C(=O)NC1(C#N)CC1 (stereo not drawn)
inactive: Potency (NIH3T3) | Potency (C33A) | Potency (CAOV3) | Potency (CASKI) | Potency (Es-2) | Potency (HeLa) | Potency (Hek293T) | Potency (JEG-3) | Potency (OV90) | Potency (PA-1) | Potency (Tov-21-G) | Potency (Tov112D)

CCn1c(=O)n([C@H]2CCCN(c3nccc(-c4cc5ccccc5o4)n3)C2)c2ccccc21
inactive: Potency (NIH3T3) | Potency (C33A) | Potency (CAOV3) | Potency (CASKI) | Potency (Es-2) | Potency (HeLa) | Potency (Hek293T) | Potency (JEG-3) | Potency (OV90) | Potency (PA-1) | Potency (Tov-21-G) | Potency (Tov112D)
